# Experimental data published in PMC5540273 (PLoS ONE, 2017).
# Legend:
# Conditions in all cases: concentration: 1 μM, replicates: in singlicate; n = 1
# CTK = test system: T1, CTK
# T1 construct: gene MATK
# DAPK1 = test system: DAPK1
# DAPK2 = test system: DAPK2
# DAPK3 = test system: DAPK3
# DCAMKL1 = test system: T2, DCAMKL1
# T2 construct: gene DCLK1
# DCAMKL2 = test system: T3, DCAMKL2
# T3 construct: gene DCLK2
# DCAMKL3 = test system: T4, DCAMKL3
# T4 construct: gene DCLK3
# DDR1 = test system: DDR1
# DDR2 = test system: DDR2
# DLK = test system: T5, DLK
# T5 construct: gene MAP3K12
# 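Also: KINOMEscan kinase panel screen.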
SMILES,%Inh (CTK) [%],%Inh (DAPK1) [%],%Inh (DAPK2) [%],%Inh (DAPK3) [%],%Inh (DCAMKL1) [%],%Inh (DCAMKL2) [%],%Inh (DCAMKL3) [%],%Inh (DDR1) [%],%Inh (DDR2) [%],%Inh (DLK) [%]
COc1cccc(NC(=O)Nc2ccc(C)c(-c3ccc(C(=O)Nc4ccncc4)cc3)c2)c1 [GSK1398474],0,28,8,0,1,7,0,94.2,36,6
COc1ccc2cc(-c3nc(-c4ccccc4C(C)C)[nH]c3-c3ccncc3)ccc2c1 [SB-660566],0,0,0,8,1,0,23,90.5,6,18
COc1ccc(-c2coc3ccc(-c4nnc(C)o4)cc23)cc1,0,0,1,0,15,0,13,0,0,0
COc1ccc(CSc2nnc(-c3ccc4nccn4c3)o2)cc1C(F)(F)F,0,0,0,1,8,0,0,13,0,0
Cc1ccc(NC(=O)Nc2ccc(Cl)c(C(F)(F)F)c2)cc1-c1ccc(C(=O)Nc2ccncc2)cc1 [GSK1398470],0,8,21,0,0,11,5,97.3,63,0
